Compound activity (PubChem)
The sample as a whole holds a higher share of hits than the screen did.
Pf Dd2 growth: inhibitors of Plasmodium falciparum Dd2 growth | P. falciparum Dd2 growth, SYBR Green, 72 h | Potency, µM (titrated, usually from 28.9 µM), without a hit: top-dose activity, negative = inhibition, most hits filed as inhibitors | 120,000 tested, 4.3% active | AID 1347417; active = well fitted inhibition curve with a large enough effect;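 note: plate controls were DMSO vehicle for no effect and reference drug for full effect; nearly all actives have a fitted effect of over 65% in size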
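Infected erythrocytes (Dd2, 0.3% parasitemia, 2.5% hematocrit final) are added to compound in RPMI-1640/Albumax II medium, grown 72 h at 37C in low oxygen, then lysed with saponin/Triton-X containing SYBR Green and read by fluorescence.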
* marks the source's active call; other numbers are inactive results; [ ] = dose if it differs, or a comment. Potency is the fitted concentration of half-maximal effect.

Screening Cc1ccccc1OCC(=O)N1C[C@@H](CN2CCCCC2)[C@@H](CO)C1 returned Pf Dd2 growth inactive.
Screening Cc1nc(C2(C)CCN(C(=O)CCc3nc4ccccc4[nH]3)CC2)no1 returned Pf Dd2 growth 18%.
For Cc1cc(Br)ccc1NC(=O)C[C@H]1NC(=O)c2ccccc2NC1=O the results were Pf Dd2 growth -14%.
Cc1ccc(Cn2c(SCc3ccc(C(=O)NC4CCCCC4)cc3)nc3ccncc32)cc1 was read as Pf Dd2 growth 11µM*.
CC1CCCN(C(=O)CN2C(=O)NC3(CCCCC3)C2=O)C1 (stereo not given) was read as Pf Dd2 growth 4%.
For Cc1ccc(C)c(C(=O)N2CCN(C(=O)c3nnn4c3COC(c3ccc(Cl)cc3)C4)CC2)c1 (stereo not given) the results were Pf Dd2 growth inactive.
For COc1ccc(CNC(=O)C2CCN(c3nnc(C)c4c(C)n(-c5ccc(C)cc5)nc34)CC2)cc1 the results were Pf Dd2 growth 7.9µM*.
For CS(=O)(=O)c1ccc(OCC2(CNS(=O)(=O)c3ccc(F)cc3)C[C@@H](O)[C@@H](O)C2)cc1 (stereo not given in full) the results were Pf Dd2 growth 13%.
For Cc1cccc(/C=C/c2onc(C)c2S(=O)(=O)N2CCC(C(=O)N3CCC(C)CC3)CC2)c1 the results were Pf Dd2 growth 57%.
`CCCN1CCC2(Cc3ccccc3CN(C(=O)CCCC(=O)O)C2)C1` (stereo not given) gave Pf Dd2 growth -2%.
`COc1ncccc1-c1nccn2c(C3CN(Cc4c[nH]c5ccccc45)C3)ncc12` gave Pf Dd2 growth 3.5µM*.
O=C(NCC1CN(C(=O)CCc2ccccc2)CC12CN(c1ccccc1)C2)c1ccccc1 (stereo not given) was read as Pf Dd2 growth inactive.
For O=C(NCC1(COc2cnccn2)C[C@@H](O)[C@@H](O)C1)c1ccc(F)cc1 (stereo not given in full) the results were Pf Dd2 growth inactive.
COc1ccc(OC)c(CN2CC[C@@H]3OCC(=O)N(C(C)C)[C@H]3CC2)c1 was read as Pf Dd2 growth -20%[44.1 µM].
Screening COCCOC1CN(C2CCN(Cc3ccc(C)o3)CC2)C12CCCCC2 (stereo not given) returned Pf Dd2 growth 5µM*.
Screening CCN(Cc1cccc2cnccc12)CC1CCCN(CCc2cccc(F)c2)C1 (stereo not given) returned Pf Dd2 growth 2.2µM*.
Screening CCc1noc(-c2cn(C3CCN(C(=O)c4ccc(C)c(C)c4)CC3)nn2)n1 returned Pf Dd2 growth inactive.
For CC(=O)NC1(C)CCCN(Cc2ccc(Oc3ccccc3)cc2)C1 (stereo not given) the results were Pf Dd2 growth inactive.
For CCN1c2cc(C(=O)NC3CCCCC3)ccc2C(=O)N2CCCCCC21 (stereo not given) the results were Pf Dd2 growth inactive.
CC(C)NC(=O)NC[C@H]1O[C@@H](CO)[C@@H](O)[C@H]1N1CCN(c2ccccn2)CC1 was read as Pf Dd2 growth 19%.
`Cc1ccc(NC(=O)Cn2ccn3nc(-c4ccccc4)c(CO)c3c2=O)c(C)c1` gave Pf Dd2 growth inactive.
Screening COC(=O)c1ccc2nc(C[C@@H]3C[C@@H](C(C)C)[C@H](CNC(=O)CC4(CC(=O)O)CCCC4)C=C3C)[nH]c2c1 returned Pf Dd2 growth inactive.
Cc1noc(C)c1-c1cnc(Nc2ccc(CN3CCN(C)CC3)cc2)c2c1CCO2 was read as Pf Dd2 growth 5.6µM*.
Screening O=C(Nc1ccccc1F)N1CCC(N2C(=O)C3(CCCCC3)C2c2ccccc2)CC1 (stereo not given) returned Pf Dd2 growth inactive.
For COc1ccc(C)cc1Nc1nc(-c2cccc(Cl)c2)c2c(n1)-c1ccccc1OC2 the results were Pf Dd2 growth 62%[0.594 µM].
For COc1ccc(C(=O)NCCc2ncc(C)n2Cc2ccc(F)cc2)cn1 the results were Pf Dd2 growth -11%.
Screening Cc1noc([C@@H](C)NC(=O)C2CCCC2)c1C(=O)O returned Pf Dd2 growth -8%[44.1 µM].
`CCOc1ccc(-c2ccnc(N3CCC(NC(C)=O)CC3)n2)cc1C(=O)O` gave Pf Dd2 growth 3%.
For COc1ccc(OC)c(S(=O)(=O)N[C@H]2CO[C@H]3[C@@H]2OC[C@H]3OC(=O)Nc2cccc3ccccc23)c1 the results were Pf Dd2 growth inactive.
Screening CCc1ccc(CSc2nc(-c3ccccc3OC)nc3c2Cc2c(CO)cnc(C)c2O3)cc1 returned Pf Dd2 growth 3.2µM*.
Screening CCC(=O)NCC(c1ccc2c(c1)OCO2)N1CCN(c2ccccc2)CC1 (stereo not given) returned Pf Dd2 growth -4%.
Screening COCCN(Cc1ccccn1)Cc1cc(=O)c2cc(C)cc(C)c2[nH]1 returned Pf Dd2 growth -18%.
`CC1=C[C@@H](CNC(=O)C2CCC2)[C@H](C(C)C)C[C@H]1Cc1nc2ccc(F)cc2[nH]1` gave Pf Dd2 growth 11µM*.
For O=C1Nc2ccc(/C=C/c3ccccc3)cc2C(=O)N2C[C@H](O)C[C@@H]12 the results were Pf Dd2 growth -19%[44.1 µM].
Cc1cccc(-c2nc(Cn3c(-c4ccccc4)nc(C)c(CCO)c3=O)c(C)o2)c1 was read as Pf Dd2 growth -3%.
`O=C(NCc1cc2n(n1)CCNC2)c1cc2c(s1)CCCCC2` gave Pf Dd2 growth -11%.
For COCCN1C(=O)CO[C@H]2CN(C3CCOCC3)C[C@H]21 the results were Pf Dd2 growth 20%[44.1 µM].
CC1(c2cccnc2)N(Cc2ccccc2)C(=O)OC12CCN(C(=O)COc1ccccc1)CC2 (stereo not given) was read as Pf Dd2 growth 6.3µM*.
Screening COCCNC(=O)[C@H]1C[C@H](Oc2ccccc2)CN1C(=O)NCCc1ccccc1 returned Pf Dd2 growth inactive.
For COc1ccc(C(=O)NC2CCN(C(=O)N3CC4CC(C3)[C@H]3CCCC(=O)N3C4)CC2)cc1 (stereo not given in full) the results were Pf Dd2 growth -4%.
Screening Cc1ccc(C(=O)N2CCC3(CC2)CCN(CCc2ccccc2)c2ccccc2O3)cc1 returned Pf Dd2 growth 11µM*.
Screening COc1ccc(CN2CCC3(CC2)C(=NC2CCCCC2)NC(=O)N3c2cccc(OC)c2)cc1 returned Pf Dd2 growth -15%.
Screening CCN(CC)C(=O)c1sc2c(c1C)c(=O)n(-c1ccccc1)c(=O)n2Cc1c(C)cc(C)cc1C returned Pf Dd2 growth 10µM*.
`CC(C)(C)c1nnc2n1C(C(=O)N1CCN(c3ncccn3)CC1)CC2` (stereo not given) gave Pf Dd2 growth 28%.
Screening CC(C)(C)c1ccc(-c2cc(C[C@H]3CNCC[C@H]3CC(=O)O)no2)cc1 returned Pf Dd2 growth -18%[44.1 µM].
`CC1=C[C@@H](CNC(=O)NC2CCCCC2)[C@H](C(C)C)C[C@H]1Cc1nc2ccc(C)cc2[nH]1` gave Pf Dd2 growth -19%[44.1 µM].
`CN(Cc1ccccc1)C(=O)CSc1c2c(nc3ccc(Cl)cc13)CCCC2` gave Pf Dd2 growth -19%.
For COCC(=O)N1CCC(C(=O)N2CCC2c2ccccc2)CC1 (stereo not given) the results were Pf Dd2 growth -19%.
COc1cccc(CNC(=O)c2ccc3oc(=O)n(Cc4ccccc4)c3c2)c1 was read as Pf Dd2 growth 9%.
For O=C([C@@H]1C[C@H](c2ccc(F)cc2)N(Cc2ccccc2Cl)C1)N1CCOCC1 the results were Pf Dd2 growth inactive.
CCCCC(=O)NC1CCN(c2cn[nH]c(=O)c2)CC1 was read as Pf Dd2 growth 2.8µM*.
CCc1ccccc1NC(=O)N1C[C@@H](F)C[C@H]1C(=O)N1CCc2ccccc2C1 was read as Pf Dd2 growth 3.2µM*.
O=C(Cc1ccccc1F)Nc1ccc2c(N3CCCCC3)ncnc2c1 was read as Pf Dd2 growth 13µM*.
`O=[S+]1([O-])NCC2(CCN(Cc3ccc(OC(F)(F)F)cc3)CC2)Nc2ccccc21` gave Pf Dd2 growth -24%.
